# Bioassay records from PubChem BioAssay.
# AID504770: growth inhibitors of E. coli YBA685 in a screen for V. cholerae RctB (chromosome II replication) inhibitors; E. coli YBA685 rctB-dependent plasmid, OD600 growth, 3 h; hits give low values; z-score (concentration not given with the values); hit rate 0.27% among 130,000; in the data active means z-score below about -2, passing the limit was not always enough
# Mtb MbtI inh: blocks the Mycobacterium tuberculosis siderophore enzyme MbtI. AID 493033. hit rate 0.89% among 100,000. purified MbtI enzyme, fluorescence intensity read-out. P9WFX0. inhibition, % (no concentration beside the values); in the data active means inhibition mostly above about 56%, no sharp cut-off; inactive means mostly below about 77%
# Target sequence (P9WFX0 whole entry, looked up): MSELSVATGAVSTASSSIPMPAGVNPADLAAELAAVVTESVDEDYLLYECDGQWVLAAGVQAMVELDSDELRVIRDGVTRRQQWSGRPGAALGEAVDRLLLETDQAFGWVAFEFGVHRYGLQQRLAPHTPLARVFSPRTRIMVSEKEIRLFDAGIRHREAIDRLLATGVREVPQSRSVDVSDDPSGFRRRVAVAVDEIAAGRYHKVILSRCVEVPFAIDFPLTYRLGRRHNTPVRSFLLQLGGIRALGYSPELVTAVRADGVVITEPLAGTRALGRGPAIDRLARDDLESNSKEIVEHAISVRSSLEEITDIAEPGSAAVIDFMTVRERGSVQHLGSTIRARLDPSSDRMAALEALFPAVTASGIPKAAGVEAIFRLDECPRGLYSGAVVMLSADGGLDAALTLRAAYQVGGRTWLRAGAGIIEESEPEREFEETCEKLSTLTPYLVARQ
# PV pol inh: inhibitors of poliovirus RNA polymerase binding and polymerization; P03300; poliovirus polymerase elongation, fluorescence polarization; hits give low values; % elongation, % (compound at 16.7 µg/mL); hit rate 0.66% among 150,000; AID 588519; in the data active means % elongation below about 90%
# Mtb MenB inh: blocks the Mycobacterium tuberculosis MenB enzyme; P9WNP5; MenB enzyme assay, absorbance read-out; inhibition, % (concentration not given with the values); hit rate 0.43% among 100,000; AID 540299; in the data active means inhibition above about 21%, passing the limit was not always enough
# Active calls of the source: *; . = not tested or not shown; ! = a repeat was not active. A selection: hits, their analogues and other compounds. The true share with any hit is near 1.5%.
SMILES,AID504770,Mtb MbtI inh,PV pol inh,Mtb MenB inh
CC1(C)N([O-])c2ccccc2[N+]1=O,-4*,25,96,-41
CC1=C/C(=N\OC(=O)Cc2ccccc2)C(C)=CC1=O,-1.1,3,104,-135
CCOC(=O)CCc1c(C)nc2ncnn2c1C,2,-1,.,.
CCCn1nnnc1SCC(=O)c1ccccc1,1.6,3,103,31*
Cc1ccc(/C=C/C2=CC(=C(C#N)C#N)CC(C)(C)C2)o1,-0.5,15,151,-36
CC1Cc2ccccc2N1C(=O)/C=C/c1cccc(Br)c1 (configuration not stated),-0.55,-7,102,.
CCOC(=O)c1c(NC(=O)c2ccc(S(=O)(=O)N(CCOC)CCOC)cc2)sc2c1CC(C)(C)NC2(C)C,.,.,83*,.
Cc1ccc(C(=O)CSc2cccc[n+]2[O-])cc1,1.9,69*,100,.
CCCN(CCC)C1=CC(=O)C(C)=C(C)C1=O,0,-26,86*,-34
O=C(CC(C(=O)O)N(Cc1ccccc1)Cc1ccccc1)c1ccc(Cl)cc1 (configuration not stated),-2.9*,.,96,86*
COc1ccc2c(c1)CCc1c(C(=O)N3CCCCC3)noc1-2,-0.55,11,102,-15
CN(C)CCN(C(=O)c1ccco1)c1nc2cc3c(cc2s1)OCO3,0.15,-2,102,7
CCN(CC)C(=O)CN1CCN(c2cccc(Cl)c2)CC1,-0.1,0,102,33*
O=Nc1c(O)[nH]c2cc3c(cc12)OCCO3,-0.35,11,86*,-12
COC(=O)C1=CN(CCc2ccc(OC)cc2)C=C(C(=O)OC)C1c1ccsc1,-0.2,.,106,-49
CC(C)c1ccccc1NC(=O)COC(=O)c1ccc(N(C)C)cc1,1.9,30,102,.
CCC(=O)Nc1nc2ccccc2s1,-0.05,8,.,.
CCn1c2ccccc2c2nnc(SCC(=O)NCc3ccco3)nc21,-0.25,1,102,-6
CCCNS(=O)(=O)c1cc2c3c(c1)c(C)cc(=O)n3CC2,-0.75,43,102,-17
CCOC(=O)c1ccc(NC(=S)NC(C)c2ccc3c(c2)OCCO3)cc1 (configuration not stated),0.6,-1,54*,-23
CCn1c(-c2cc(OC)ccc2OC)csc1=Nc1ccc(O)cc1,-0.15,66*,87*,-37
COc1cccc(-c2nnc(SCC(=O)NC3CCCCC3)o2)c1,.,.,88*,.
CCCCn1c(=O)[nH][nH]c1=S,2,78*,96,-17
FC(F)(F)c1cc(-c2ccc3c(c2)OCO3)nc(=S)[nH]1,1.4,-143,102,34*
COc1ccc2nc3oc(C(=O)NCCC4=CCCCC4)cc3cc2c1,-5.2*,-82,102,-3
SMILES,AID504770,Mtb MbtI inh,PV pol inh,Mtb MenB inh
Cc1ccc(-n2[nH]c(=O)c(N=O)c2O)cc1C,-0.3,17,78*,-28
COCc1cc(C)nc(SCC(=O)NC23CC4CC(CC(C4)C2)C3)c1C#N,0.5,-2,99,2
COc1cccc(OC)c1OC(=O)c1cc(C)ccc1C,0.85,-5,100,-5
c1ccc(CCc2nn3c(COc4ccccc4)nnc3s2)cc1,-1,76*,99,-34
CCS(=O)(=O)c1ccc2oc(SCC(=O)NCc3ccccc3)nc2c1,-0.05,-5,104,-17
CN(C)S(=O)(=O)c1ccc(N2CCOCC2)c(C(=O)Nc2ccc3c(c2)OCCO3)c1,-0.05,5,100,4
CCCC(C(=O)NC1CCCC1)N(C(=O)Cn1nnc(-c2ccc(C)o2)n1)c1ccccc1 (configuration not stated),-0.55,-26,105,-37
CC1(C)CC(NC(=O)CCCC(=O)O)CC(C)(C)N1,-0.2,-19,102,-6
Cc1cc(F)c(F)c(C(=O)N2CCCCCC2)c1Cl,1.4,2,103,34*
CCOc1ccc(C(=O)Nc2cccc3nsnc23)cc1Br,0,-5,.,.
CNc1ccccc1C(C)(C)c1cc(-c2ccccc2)no1,1.7,-3,100,.
COc1cc2c(cc1OC)C(C)N(C(=O)CN1C(=O)CCc3ccccc31)CC2 (configuration not stated),-2.9*,-6,102,-11
Cc1cc(O)c(C=O)c2c1C(=O)Oc1c(C)c(O)c3c(c1O2)C(O)OC3=O (configuration not stated),0.25,-33,66*,7
O=C1CCCCCN1Sc1ccccc1,-0.5,70*,102,9
O=C(/C=C/c1ccc(S(=O)(=O)N2CCCCCC2)cc1)OCc1nnc(-c2ccccc2)o1,0.3,-2,102,-21
O=C(O)/C=C/C(=O)Nc1ccccc1OC(F)(F)F,0.3,.,.,.
Cc1ccc(/C=C2\CCCc3ccccc3C2=O)o1,1.2,21,103,-10
COc1ccc(CNC(=O)Nc2cn(CC(C)C)c(=O)c3ccccc23)c(OC)c1,.,.,-10*,.
CN(C(=O)C(C)(C)C)c1nnc(C23CC4CC(CC(C4)C2)C3)s1,-0.8,.,.,.
O=C(O)CCC(=O)OC[C@@H](NC(=O)C(Cl)Cl)[C@H](O)c1ccc([N+](=O)[O-])cc1,-1.2,-15,100,-1
CC(=O)Oc1ccccc1-n1c(C)nc(=O)c(-c2ccccc2)c1C,-4.5*,-15,103,.
O=C(O)COc1ccccc1/C=C1/C(=O)Nc2cc(Cl)ccc21,-0.05,32,104,-78
Brc1ccc(CNc2ccc(-c3nc4ncccc4o3)cc2)cc1,-0.65,-186,101,-21
CCOC(=O)N=c1oc2cc(Cl)c(Cl)cc2o1,-2.5,96*,99,4
CS(=O)(=O)c1ccc(Cl)c(C(=O)OCC(=O)c2ccc3c(c2)OCO3)c1,1,8,105,9
SMILES,AID504770,Mtb MbtI inh,PV pol inh,Mtb MenB inh
COc1cccc2c(CCN)c[nH]c12,0.35,.,89*,6
CCn1c(CSc2ncccn2)nc2cc(C(=O)O)ccc21,-0.2,8,86,-23
Fc1ccc(Oc2ncnc3sccc23)c(Cl)c1,0.3,-10,104,.
COc1cc(Cl)c(C)cc1NC(=S)N(Cc1ccccc1C)CC1CCC(C(=O)O)CC1 (configuration not stated),-0.2,52*,98,-11
Cc1nc2c3ccccc3nc(NNC(=O)CCC(=O)N3CCN(c4ccccc4F)CC3)n2n1,.,.,92,.
COc1ccc(N2CCN(Cc3nc4nc(C)cc(C)n4c3Br)CC2)cc1,-1.1,.,.,.
O=C(O)c1ccccc1CSc1nc2ccccc2[nH]1,0.6,56*,96,4
NS(=O)(=O)c1ccc(-n2ncc(Cl)c(Cl)c2=O)cc1,0.05,3,86*,-7
Cc1nc(Cc2nnc(SCc3cc(=O)oc4cc(C)c(C)cc34)o2)cs1,-0.6,53,-2.0*,-30
CCC(C)Sc1n[nH]c(=S)s1 (configuration not stated),-0.45,99*,101,6
CN(CC(=O)O)Cc1cccnc1,-0.3,-4,99,26*
O=C(c1cccc(C(F)(F)F)c1)N1CCCc2ccccc21,0.05,3,99,-28
CCOc1ccc(NC(=O)c2cn(CC(C)C)c(=O)c3c2c2ccccc2n3C)cc1,-2.9*,14,102,-18
Cc1nc(Cc2nnc(SCc3cn4cccc(C)c4n3)o2)cs1,-0.5,1,100,6
NNc1nnc2c(n1)[nH]c1ccccc12,-0.75,.,107,-8
CCCCN1COc2c(cc(Cl)c3cccnc23)C1,-5.8*,-119,101,-10
Cc1nn(Cc2ccc(C(=O)Sc3ccc(C(F)(F)F)cn3)o2)c(C)c1Br,0.55,86*,104,9
COc1cccc(C2=NN(C(=O)c3ccccc3Cl)C(c3ccco3)C2)c1 (configuration not stated),1.2,15,99,-31
